Test results from the supplement of paper PMC10849652.
Targets with a hit are over-represented here; the source holds about 7,900 in all. About 0.6% of all pairs of compound and target were hits.

Tests used:
Assay in all cases: log2 fold change, soluble protein after heating vs DMSO (PISA); higher = thermal stabilisation; K562 cells, 10 uM, 30 min; active = over 0.2 and 3.5 SD of the protein, either way, in both replicates (recomputed)
[1] = compound: COC1=CC=C(C=C1)CN2C=CC3=C2C=C(C=C3)C(=O)NO
In short: (§1)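 K562 cells at 2×10^6 cells/mL were exposed to 10 μM compound for 30 min, then aliquots were heated for 3 min across 48°C-58°C, pooled, and extracted in PBS containing 0.5% NP-40 at 4°C. The supernatant after 21,000xg for 90 min was taken as soluble protein and measured by TMTpro 16plex LC-MS/MS with channel sums equalised. Thermal stability is reported relative to control samples, with values from duplicates. Fold changes are given on a log2 scale.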

filanesib = compound: CON(C)C(=O)N1N=C(c2cc(F)ccc2F)S[C@@]1(CCCN)c1ccccc1 [filanesib]
In short: as §1

zotarolimus = compound: CO[C@H]1C[C@@H]2CC[C@@H](C)[C@@](O)(O2)C(=O)C(=O)N2CCCC[C@H]2C(=O)O[C@H]([C@H](C)C[C@@H]2CC[C@H](n3cnnn3)[C@H](OC)C2)CC(=O)[C@H](C)/C=C(\C)[C@@H](O)[C@@H](OC)C(=O)[C@H](C)C[C@H](C)/C=C/C=C/C=C/1C [zotarolimus]
In short: as §1

idasanutlin = compound: COc1cc(C(=O)O)ccc1NC(=O)[C@@H]1N[C@@H](CC(C)(C)C)[C@](C#N)(c2ccc(Cl)cc2F)[C@H]1c1cccc(Cl)c1F [idasanutlin]
In short: as §1

alisertib = compound: COc1cc(Nc2ncc3c(n2)-c2ccc(Cl)cc2C(c2c(F)cccc2OC)=NC3)ccc1C(=O)O [alisertib]
In short: as §1

[2] = compound: COc1cc2nc(-c3cc(F)ccc3O)nc(N[C@@H]3CNC[C@H]3C(C)(C)O)c2cc1OC
In short: as §1

gefitinib = compound: COc1cc2ncnc(Nc3ccc(F)c(Cl)c3)c2cc1OCCCN1CCOCC1 [gefitinib]
In short: as §1

[3] = compound: COc1cccc2cc(-c3nc([C@H]4CC[C@H](C(=O)O)CC4)n4ncnc(N)c34)[nH]c12
In short: as §1

lapatinib = compound: CS(=O)(=O)CCNCc1ccc(-c2ccc3ncnc(Nc4ccc(OCc5cccc(F)c5)c(Cl)c4)c3c2)o1 [lapatinib]
In short: as §1

pictilisib = compound: CS(=O)(=O)N1CCN(Cc2cc3nc(-c4cccc5[nH]ncc45)nc(N4CCOCC4)c3s2)CC1 [pictilisib]
In short: as §1

[4] = compound: CS(=O)(=O)c1ccc(-c2cnc(N)c(C(=O)Nc3ccccc3)n2)cc1
In short: as §1

crizotinib = compound: C[C@@H](Oc1cc(-c2cnn(C3CCNCC3)c2)cnc1N)c1c(Cl)ccc(F)c1Cl [crizotinib]
In short: as §1

[5] = compound: C[C@@H]1COCCN1C2=NC(=NC(=C2)C3(CC3)S(=O)(=O)C)C4=C5C=CNC5=CC=C4
In short: as §1

[6] = compound: C[C@H](C1=CC=C(C=C1)C(=O)NC2=C3C=CNC3=NC=C2)N
In short: as §1

duvelisib = compound: C[C@H](Nc1ncnc2nc[nH]c12)c1cc2cccc(Cl)c2c(=O)n1-c1ccccc1 [duvelisib]
In short: as §1

gandotinib = compound: Cc1cc(Nc2cc(CN3CCOCC3)c3nc(C)c(Cc4ccc(Cl)cc4F)n3n2)n[nH]1 [gandotinib]
In short: as §1

tozasertib = compound: Cc1cc(Nc2cc(N3CCN(C)CC3)nc(Sc3ccc(NC(=O)C4CC4)cc3)n2)n[nH]1 [tozasertib]
In short: as §1

[7] = compound: Cc1cc(SCc2sc(-c3ccc(C(F)(F)F)cc3)nc2C)ccc1OCC(=O)O
In short: as §1

doramapimod = compound: Cc1ccc(-n2nc(C(C)(C)C)cc2NC(=O)Nc2ccc(OCCN3CCOCC3)c3ccccc23)cc1 [doramapimod]
In short: as §1

ispinesib = compound: Cc1ccc(C(=O)N(CCCN)[C@@H](c2nc3cc(Cl)ccc3c(=O)n2Cc2ccccc2)C(C)C)cc1 [ispinesib]
In short: as §1

Measured: log2 fold change

NIPSNAP2 (UniProt O75323)
inactive: [1] 0.074 | filanesib -0.065 | zotarolimus 0.008 | idasanutlin -0.022 | alisertib 0.003 | [2] 0.007 | gefitinib 0.045 | [3] -0.038 | pictilisib 0.079 | [4] -0.014 | crizotinib 0.083 | [5] 0.068 | [6] -0.041 | duvelisib 0.019 | gandotinib 0.057 | tozasertib -0.084 | [7] 0.105 | doramapimod -0.106 | ispinesib 0.162
active: lapatinib 0.224

NA, A0A096LPI6
inactive: [1] 0.008 | filanesib -0.044 | zotarolimus 0.019 | idasanutlin -0.014 | alisertib -0.034 | [2] -0.123 | gefitinib 0.018 | [3] 0.074 | lapatinib 0.029 | pictilisib -0.02 | [4] -0.014 | crizotinib 0.079 | [5] 0.03 | [6] -0.015 | duvelisib 0.018 | gandotinib 0.04 | tozasertib -0.034 | [7] -0.051 | doramapimod -0.038 | ispinesib 0.047

MYL12B (UniProt O14950)
Sequence of UniProt O14950 (O14950 whole entry, looked up): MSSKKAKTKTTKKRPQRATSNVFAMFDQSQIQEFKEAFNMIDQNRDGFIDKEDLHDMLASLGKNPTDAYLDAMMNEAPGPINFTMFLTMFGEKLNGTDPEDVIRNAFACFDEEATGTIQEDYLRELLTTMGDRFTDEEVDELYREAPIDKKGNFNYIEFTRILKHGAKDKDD
inactive: [1] -0.008 | filanesib -0.052 | zotarolimus 0.111 | idasanutlin -0.064 | alisertib -0.06 | [2] 0.022 | gefitinib -0.001 | [3] -0.018 | lapatinib 0.047 | pictilisib -0.015 | [4] -0.016 | crizotinib -0.004 | [5] 0.019 | duvelisib 0.088 | gandotinib 0.058 | tozasertib 0.005 | [7] -0.003 | doramapimod 0.025 | ispinesib 0.097
active: [6] -0.32

NTMT1 (UniProt Q9BV86)
Sequence of UniProt Q9BV86 (Q9BV86 whole entry, looked up): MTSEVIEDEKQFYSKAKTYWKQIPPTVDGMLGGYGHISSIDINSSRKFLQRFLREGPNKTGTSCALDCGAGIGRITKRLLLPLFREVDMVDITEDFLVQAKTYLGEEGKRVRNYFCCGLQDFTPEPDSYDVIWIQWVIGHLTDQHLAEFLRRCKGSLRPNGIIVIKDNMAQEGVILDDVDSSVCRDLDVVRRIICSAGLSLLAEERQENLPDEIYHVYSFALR
active: [1] -0.455
inactive: filanesib -0.055 | zotarolimus 0.091 | idasanutlin -0.121 | alisertib -0.043 | [2] 0.085 | gefitinib 0.062 | [3] -0.027 | lapatinib -0.001 | pictilisib 0.092 | [4] 0.128 | crizotinib 0.039 | [5] 0.074 | [6] -0.029 | duvelisib 0.054 | gandotinib 0.093 | tozasertib 0.067 | [7] 0.021 | doramapimod 0.071 | ispinesib 0.02

MKRN2 (UniProt Q9H000)
inactive: [1] 0.024 | filanesib 0.137 | zotarolimus -0.035 | idasanutlin 0.147 | alisertib -0.009 | [2] 0.101 | gefitinib -0.099 | [3] -0.079 | lapatinib -0.027 | pictilisib 0.03 | [4] -0.035 | crizotinib -0.094 | [5] -0.077 | [6] 0.117 | duvelisib -0.111 | gandotinib 0.221 | tozasertib 0.085 | [7] 0.076 | doramapimod -0.005 | ispinesib -0.161

NEMP1 (UniProt O14524)
active: [2] -0.487 | ispinesib -0.354
inactive: [1] -0.041 | filanesib -0.247 | zotarolimus -0.021 | idasanutlin 0.034 | alisertib -0.084 | gefitinib -0.021 | [3] 0.006 | lapatinib 0.001 | pictilisib -0.02 | [4] -0.058 | crizotinib -0.121 | [5] -0.035 | [6] 0.011 | duvelisib 0.013 | gandotinib -0.1 | tozasertib -0.004 | [7] -0.014 | doramapimod 0.032

NDUFB7 (UniProt P17568)
inactive: [1] -0.011 | filanesib -0.023 | zotarolimus -0.03 | idasanutlin -0.025 | alisertib -0.051 | [2] -0.077 | gefitinib 0 | [3] 0.002 | lapatinib -0.013 | pictilisib -0.066 | [4] 0.004 | crizotinib 0.001 | [5] 0.03 | [6] -0.094 | duvelisib 0.006 | gandotinib -0.02 | tozasertib -0.018 | [7] -0.041 | doramapimod 0.021 | ispinesib 0.015

NR2C2AP isoform 2 (UniProt Q86WQ0)
Sequence of UniProt Q86WQ0 (Q86WQ0 whole entry, looked up): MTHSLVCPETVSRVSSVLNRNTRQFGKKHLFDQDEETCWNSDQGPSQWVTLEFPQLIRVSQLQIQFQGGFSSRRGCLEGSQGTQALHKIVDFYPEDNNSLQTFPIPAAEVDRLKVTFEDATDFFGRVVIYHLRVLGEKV
inactive: [1] 0.101 | filanesib 0.01 | zotarolimus -0.014 | idasanutlin -0.062 | alisertib -0.066 | [2] -0.034 | gefitinib -0.01 | [3] 0.093 | lapatinib -0.011 | pictilisib 0.08 | [4] 0.085 | crizotinib 0.011 | [5] 0.138 | [6] 0.025 | duvelisib 0.044 | gandotinib -0.035 | tozasertib 0.08 | [7] 0.01 | doramapimod -0.17
active: ispinesib 0.285

NFATC2IP (UniProt Q8NCF5)
inactive: [1] -0.008 | filanesib -0.015 | zotarolimus -0.021 | idasanutlin -0.141 | alisertib 0.01 | [2] 0.026 | gefitinib 0 | [3] 0.056 | lapatinib 0.029 | pictilisib 0.098 | [4] 0.014 | crizotinib 0.023 | [5] 0.195 | [6] -0.009 | duvelisib 0.121 | gandotinib 0.011 | tozasertib 0.03 | [7] 0.045 | doramapimod -0.03 | ispinesib 0.024

NOLC1 isoform 2 (UniProt Q14978)
inactive: [1] 0.016 | filanesib 0.21 | zotarolimus 0.015 | idasanutlin 0.199 | alisertib -0.112 | [2] -0.093 | gefitinib 0.041 | [3] 0.104 | lapatinib 0.052 | pictilisib 0.056 | [4] -0.019 | crizotinib -0.135 | [5] 0.141 | [6] -0.154 | duvelisib -0.043 | gandotinib -0.023 | tozasertib -0.032 | [7] -0.038 | doramapimod 0.047 | ispinesib 0.179

OTUD4 (UniProt Q01804)
Sequence of UniProt Q01804 (Q01804 whole entry, looked up): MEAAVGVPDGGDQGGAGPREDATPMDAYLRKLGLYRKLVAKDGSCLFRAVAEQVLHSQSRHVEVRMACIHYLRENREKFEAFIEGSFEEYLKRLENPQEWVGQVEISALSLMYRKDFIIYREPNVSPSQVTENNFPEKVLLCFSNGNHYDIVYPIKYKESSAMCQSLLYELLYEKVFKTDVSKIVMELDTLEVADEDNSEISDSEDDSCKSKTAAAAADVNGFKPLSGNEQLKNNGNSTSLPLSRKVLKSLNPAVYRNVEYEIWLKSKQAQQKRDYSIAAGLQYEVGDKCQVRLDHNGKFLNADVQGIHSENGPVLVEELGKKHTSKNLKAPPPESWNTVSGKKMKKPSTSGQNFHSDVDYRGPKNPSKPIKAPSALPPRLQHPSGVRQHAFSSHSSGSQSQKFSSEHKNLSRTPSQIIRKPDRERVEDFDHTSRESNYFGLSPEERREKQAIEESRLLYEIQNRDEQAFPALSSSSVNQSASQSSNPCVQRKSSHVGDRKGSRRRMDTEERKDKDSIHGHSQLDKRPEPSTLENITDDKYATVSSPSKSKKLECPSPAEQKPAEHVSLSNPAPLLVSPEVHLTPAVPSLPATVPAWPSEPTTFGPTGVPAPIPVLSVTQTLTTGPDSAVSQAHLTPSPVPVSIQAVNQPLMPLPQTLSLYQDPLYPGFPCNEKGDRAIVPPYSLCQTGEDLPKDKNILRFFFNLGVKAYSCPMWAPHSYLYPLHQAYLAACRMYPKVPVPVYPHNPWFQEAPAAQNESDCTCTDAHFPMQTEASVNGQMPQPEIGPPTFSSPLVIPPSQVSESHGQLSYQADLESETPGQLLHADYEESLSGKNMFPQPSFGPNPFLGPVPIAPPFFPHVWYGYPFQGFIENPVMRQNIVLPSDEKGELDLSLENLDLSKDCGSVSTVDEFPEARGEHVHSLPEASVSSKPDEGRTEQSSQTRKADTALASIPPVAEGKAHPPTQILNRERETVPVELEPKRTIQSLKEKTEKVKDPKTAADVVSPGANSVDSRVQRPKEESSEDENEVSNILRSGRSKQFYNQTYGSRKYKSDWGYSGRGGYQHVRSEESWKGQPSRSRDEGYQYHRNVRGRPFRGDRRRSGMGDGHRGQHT
inactive: [1] -0.122 | filanesib 0.182 | zotarolimus 0.022 | idasanutlin 0.063 | alisertib -0.106 | [2] -0.062 | gefitinib 0.039 | [3] 0.013 | lapatinib 0.095 | pictilisib -0.025 | [4] 0.018 | crizotinib -0.001 | [5] -0.094 | [6] 0.106 | duvelisib -0.073 | gandotinib 0.059 | tozasertib 0.034 | [7] -0.001 | doramapimod 0.052 | ispinesib -0.034

NEDD4 isoform 4 (UniProt P46934)
Sequence of UniProt P46934 (P46934 whole entry, looked up): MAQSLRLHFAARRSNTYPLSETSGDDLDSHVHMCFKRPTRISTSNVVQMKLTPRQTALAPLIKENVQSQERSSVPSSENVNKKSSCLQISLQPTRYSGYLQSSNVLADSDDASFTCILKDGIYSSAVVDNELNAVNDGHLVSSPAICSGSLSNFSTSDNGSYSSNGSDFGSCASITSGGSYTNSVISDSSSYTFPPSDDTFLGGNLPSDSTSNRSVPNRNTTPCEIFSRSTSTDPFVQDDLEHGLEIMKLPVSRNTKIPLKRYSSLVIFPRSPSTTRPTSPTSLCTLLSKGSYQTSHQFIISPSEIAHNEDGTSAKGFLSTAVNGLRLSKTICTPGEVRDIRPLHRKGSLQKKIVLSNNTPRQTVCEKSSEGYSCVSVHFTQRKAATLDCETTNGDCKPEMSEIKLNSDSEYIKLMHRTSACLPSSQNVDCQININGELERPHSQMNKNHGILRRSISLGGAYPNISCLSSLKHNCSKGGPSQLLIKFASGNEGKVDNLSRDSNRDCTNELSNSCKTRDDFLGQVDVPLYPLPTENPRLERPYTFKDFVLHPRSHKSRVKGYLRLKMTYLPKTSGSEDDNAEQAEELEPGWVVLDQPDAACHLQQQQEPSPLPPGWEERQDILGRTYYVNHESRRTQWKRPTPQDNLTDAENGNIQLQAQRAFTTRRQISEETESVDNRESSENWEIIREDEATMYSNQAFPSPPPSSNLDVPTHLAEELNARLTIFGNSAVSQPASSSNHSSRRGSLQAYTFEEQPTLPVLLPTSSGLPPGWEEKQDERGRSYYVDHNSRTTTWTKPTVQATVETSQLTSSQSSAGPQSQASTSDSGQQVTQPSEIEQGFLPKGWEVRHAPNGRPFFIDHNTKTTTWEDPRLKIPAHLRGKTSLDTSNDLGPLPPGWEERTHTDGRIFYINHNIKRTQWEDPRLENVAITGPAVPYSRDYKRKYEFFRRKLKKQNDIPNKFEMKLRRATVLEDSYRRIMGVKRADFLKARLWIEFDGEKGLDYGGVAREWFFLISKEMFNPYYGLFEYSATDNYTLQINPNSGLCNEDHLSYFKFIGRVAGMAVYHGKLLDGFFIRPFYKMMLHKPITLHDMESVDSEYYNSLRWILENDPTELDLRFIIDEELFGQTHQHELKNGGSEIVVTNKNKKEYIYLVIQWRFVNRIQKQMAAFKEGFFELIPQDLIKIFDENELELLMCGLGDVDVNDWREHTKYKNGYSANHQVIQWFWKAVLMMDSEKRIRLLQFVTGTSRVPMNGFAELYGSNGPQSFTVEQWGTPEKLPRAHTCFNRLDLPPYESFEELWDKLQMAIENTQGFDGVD
inactive: [1] 0.036 | filanesib -0.02 | zotarolimus 0.064 | idasanutlin -0.042 | alisertib 0.053 | [2] 0.027 | gefitinib 0.074 | [3] -0.029 | lapatinib 0.028 | pictilisib -0.017 | [4] -0.05 | crizotinib -0.081 | [5] 0.095 | [6] -0.039 | duvelisib -0.006 | gandotinib -0.061 | tozasertib 0.093 | [7] -0.009 | doramapimod -0.042 | ispinesib -0.022

NEDD4L (UniProt Q96PU5)
inactive: [1] -0.027 | filanesib 0.095 | zotarolimus 0.032 | idasanutlin -0.018 | alisertib -0.114 | [2] 0.086 | gefitinib -0.031 | [3] 0.027 | lapatinib -0.025 | pictilisib -0.035 | [4] 0.015 | crizotinib -0.005 | [5] -0.071 | [6] -0.105 | duvelisib 0 | gandotinib 0.015 | tozasertib 0.088 | [7] 0.083 | doramapimod 0.026 | ispinesib -0.037

NAPG (UniProt Q99747)
inactive: [1] 0.046 | filanesib -0.046 | zotarolimus 0.052 | idasanutlin -0.001 | alisertib -0.005 | [2] -0.066 | gefitinib 0.025 | [3] -0.089 | lapatinib 0.029 | pictilisib -0.008 | [4] 0.045 | crizotinib -0.029 | [5] 0.045 | [6] -0.098 | duvelisib 0.054 | gandotinib -0.046 | tozasertib 0.126 | [7] 0.143 | doramapimod -0.05 | ispinesib 0.025

MRPS2 (UniProt Q9Y399)
inactive: [1] -0.052 | filanesib -0.05 | zotarolimus -0.02 | idasanutlin -0.054 | alisertib -0.19 | [2] 0.005 | gefitinib -0.036 | [3] 0.006 | lapatinib 0.071 | pictilisib -0.015 | [4] -0.043 | crizotinib 0.078 | [5] 0.032 | [6] 0.048 | duvelisib -0.003 | gandotinib -0.117 | tozasertib 0.027 | [7] 0.022 | doramapimod -0.049
active: ispinesib -0.352

NUMA1 (UniProt Q14980)
Sequence of UniProt Q14980 (Q14980 whole entry, looked up): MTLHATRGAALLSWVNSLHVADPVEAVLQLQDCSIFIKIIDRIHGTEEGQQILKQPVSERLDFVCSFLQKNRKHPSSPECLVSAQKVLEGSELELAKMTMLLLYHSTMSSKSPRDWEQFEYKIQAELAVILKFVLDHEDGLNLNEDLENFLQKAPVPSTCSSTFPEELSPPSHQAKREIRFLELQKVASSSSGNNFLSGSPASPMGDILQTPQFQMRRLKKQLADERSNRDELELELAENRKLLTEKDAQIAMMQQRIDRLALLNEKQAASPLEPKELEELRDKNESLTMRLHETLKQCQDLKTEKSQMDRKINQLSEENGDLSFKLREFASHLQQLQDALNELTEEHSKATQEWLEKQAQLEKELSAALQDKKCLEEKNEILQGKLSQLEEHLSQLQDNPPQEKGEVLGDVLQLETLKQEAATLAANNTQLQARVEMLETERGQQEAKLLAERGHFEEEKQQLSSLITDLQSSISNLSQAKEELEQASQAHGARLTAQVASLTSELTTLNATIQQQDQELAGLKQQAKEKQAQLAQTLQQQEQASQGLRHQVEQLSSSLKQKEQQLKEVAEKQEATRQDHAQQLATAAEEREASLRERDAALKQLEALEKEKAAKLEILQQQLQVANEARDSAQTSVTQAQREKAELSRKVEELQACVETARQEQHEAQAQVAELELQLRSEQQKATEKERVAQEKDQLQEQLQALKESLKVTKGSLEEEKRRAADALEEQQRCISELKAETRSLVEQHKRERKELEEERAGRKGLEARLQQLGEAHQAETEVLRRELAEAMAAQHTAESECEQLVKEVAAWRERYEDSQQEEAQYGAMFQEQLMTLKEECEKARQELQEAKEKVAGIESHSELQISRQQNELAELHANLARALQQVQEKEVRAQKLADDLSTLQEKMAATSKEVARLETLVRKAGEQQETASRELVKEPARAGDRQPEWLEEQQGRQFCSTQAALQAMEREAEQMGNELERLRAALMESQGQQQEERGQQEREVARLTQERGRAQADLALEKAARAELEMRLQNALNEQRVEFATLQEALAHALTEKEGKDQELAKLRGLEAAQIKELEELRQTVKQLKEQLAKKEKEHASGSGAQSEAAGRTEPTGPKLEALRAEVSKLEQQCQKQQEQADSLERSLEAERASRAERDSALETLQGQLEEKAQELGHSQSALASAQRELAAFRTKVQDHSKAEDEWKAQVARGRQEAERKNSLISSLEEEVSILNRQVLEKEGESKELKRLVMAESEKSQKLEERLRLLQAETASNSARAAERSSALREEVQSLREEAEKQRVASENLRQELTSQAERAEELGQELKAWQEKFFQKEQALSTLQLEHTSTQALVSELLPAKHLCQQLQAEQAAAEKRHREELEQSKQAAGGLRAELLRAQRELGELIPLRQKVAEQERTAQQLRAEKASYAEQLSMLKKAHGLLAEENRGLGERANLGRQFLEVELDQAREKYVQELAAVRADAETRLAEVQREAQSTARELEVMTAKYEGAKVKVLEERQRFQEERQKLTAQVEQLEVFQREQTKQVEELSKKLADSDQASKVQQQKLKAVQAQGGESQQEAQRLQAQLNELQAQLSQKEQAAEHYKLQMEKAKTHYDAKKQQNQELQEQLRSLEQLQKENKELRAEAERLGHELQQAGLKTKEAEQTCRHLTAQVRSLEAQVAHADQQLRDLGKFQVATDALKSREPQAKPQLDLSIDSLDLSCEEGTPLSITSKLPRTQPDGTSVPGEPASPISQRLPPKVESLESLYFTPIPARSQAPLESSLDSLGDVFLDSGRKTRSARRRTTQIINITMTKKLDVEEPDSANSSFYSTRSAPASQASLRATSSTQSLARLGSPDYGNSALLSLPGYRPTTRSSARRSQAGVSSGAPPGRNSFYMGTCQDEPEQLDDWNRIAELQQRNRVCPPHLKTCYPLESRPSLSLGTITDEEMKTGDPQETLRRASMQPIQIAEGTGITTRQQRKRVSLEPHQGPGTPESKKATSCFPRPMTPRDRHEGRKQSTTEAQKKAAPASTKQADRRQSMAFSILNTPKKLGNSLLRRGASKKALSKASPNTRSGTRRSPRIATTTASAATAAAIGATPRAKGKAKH
inactive: [1] 0.002 | filanesib 0.266 | zotarolimus 0.13 | idasanutlin 0.07 | alisertib -0.088 | [2] -0.223 | gefitinib -0.001 | [3] -0.247 | lapatinib 0.062 | pictilisib 0.021 | [4] 0.117 | crizotinib -0.001 | [5] -0.071 | [6] 0.089 | duvelisib -0.073 | gandotinib -0.066 | tozasertib 0.108 | [7] 0.07 | doramapimod 0.178 | ispinesib -0.089
